Cruzain inh Det: inhibitors of Trypanosoma cruzi cruzain with detergent. purified cruzain, Z-FR-AMC fluorescence, 0.01% Triton. P25779. Potency, µM, for the others: max response, negative = inhibition, hits mostly inhibitors. 200,000 tested, 0.43% active;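 further: plate controls were neutral wells for no effect and buffer without enzyme for full effect; nearly all actives have a fitted effect of over 40% in size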
Target sequence (P25779 123-467 limits assumed): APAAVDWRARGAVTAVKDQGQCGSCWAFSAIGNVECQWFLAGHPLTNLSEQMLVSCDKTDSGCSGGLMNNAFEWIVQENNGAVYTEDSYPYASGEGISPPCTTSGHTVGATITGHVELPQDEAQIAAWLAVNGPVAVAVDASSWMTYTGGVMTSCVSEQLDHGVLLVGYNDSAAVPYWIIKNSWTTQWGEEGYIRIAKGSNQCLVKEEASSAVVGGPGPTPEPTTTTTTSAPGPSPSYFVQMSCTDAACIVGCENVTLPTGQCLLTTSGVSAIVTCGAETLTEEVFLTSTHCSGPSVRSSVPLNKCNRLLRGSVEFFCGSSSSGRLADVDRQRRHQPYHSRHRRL
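Sodium acetate buffer (100 mM, pH 5.5) containing 5 mM DTT and 0.01% Triton X-100 hosted 1.5 nM cruzain and test compound for 15 min at room temperature. Cleavage of 2 uM Z-FR-AMC was then tracked by fluorescence.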
Cruzain inh noDet: cruzain (T. cruzi) inhibition without detergent; P25779; Potency, µM, for inactives: max response, negative = inhibition, hits mostly inhibitors; purified cruzain, Z-FR-AMC fluorescence, no detergent; 200,000 tested, 2.3% active; AID 1476;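 further: plate controls were enzyme without inhibitor for no effect and buffer without enzyme for full effect; nearly all actives have a fitted effect of over 40% in size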
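Purified cruzain at 1.5 nM, pre-incubated 15 min with compound at room temperature in 100 mM sodium acetate pH 5.5, 5 mM DTT, 0.00005% Triton X-100. Reaction started with 2 uM Z-FR-AMC; AMC fluorescence increase over 60 s gives rate.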
* marks the source's active call; other numbers are inactive results; u = inconclusive. This is a sample that favours compounds with a hit; in the whole collection about 2.6% have one here. The call rests on the fitted dose curve; in most records, active means well fitted curve in the direction sought with a large enough effect; inconclusive means small, poorly fitted or top-dose-only effect, or another doubt; inactive means no such curve, though single readings can be large; an effect the other way counts as inactive or inconclusive. Potency means the concentration at half of the fitted maximal effect.

SMILES | Cruzain inh Det | Cruzain inh noDet
CC(CNC(=O)c1ccc2c(c1)nc1n2CCCCC1)c1ccccc1 (stereo not drawn) | -1% | -13%
Cc1cccc2cc(COC(=O)C3CCCCC3)c(=O)[nH]c12 | 2% | -6%
COc1ccccc1CNC(=O)c1cc2cccc3c2n1CC(C)S3 (stereo not drawn) | 2% | 3%
COC(=O)c1sccc1NC(=O)c1cc(-c2cccc(C)c2)nc2ccccc12 | 0% | 10µM*
O=C(CSc1nc2ccccc2[nH]1)c1ccc2c(c1)OCO2 | -1% | 2.5µM*
CC(=O)c1ccc(NC(=O)C(C)OC(=O)c2ccc(NS(=O)(=O)c3ccc(F)c(F)c3)cc2)cc1 (stereo not drawn) | -7% | 16µM*
ClC1=C(Cl)C2(Cl)C3C4C=CC(C4)C3C1(Cl)C2(Cl)Cl (stereo not drawn) | 7% | 8%
Cc1ccc(-c2nnn(CC(=O)NCC3CC3)n2)o1 | 1% | -1%
CS(=O)(=O)N1CCN(c2ccccc2NC(=O)c2ccc3ccccc3c2)CC1 | -5% | 20µM*
CCOc1ccc(S(=O)(=O)Nc2ccccc2C(=O)NCc2ccco2)cc1 | -12% | 6%
O=C(CSc1nnc(-c2ccco2)o1)c1ccc(F)c(F)c1 | 4% | -3%
CC(=O)c1ccc(OC(=O)c2c(-c3ccccc3Cl)noc2C)cc1 | -5% | 1%
CC(C)c1ccc(C2C(C#N)=C(N)N3C(=C2C#N)Sc2ccccc23)cc1 (stereo not drawn) | -14% | 7.9µM*
COc1cccc(C(=O)Nc2cccc(-c3cn4ccsc4n3)c2)c1OC | 0% | 12%
O=C(NC(=S)Nc1cc(Cl)ccc1N1CCOCC1)c1ccc(-c2cccc(Cl)c2)o1 | 5% | 7.9µM*
COc1ccccc1Nc1nc(-c2sc(NC(=O)c3ccccc3)nc2C)cs1 | 3% | u
CCN(CC)C(=O)c1sc2c(c1C)c(=O)n(-c1ccc(Cl)c(Cl)c1)c(=O)n2CC(=O)Nc1cccc(OC)c1 | 1% | -18%
O=C(CC1N=C2c3ccccc3N=C(SCC(=O)Nc3ccccc3F)N2C1=O)NCc1cccs1 (stereo not drawn) | -5% | -7%
Cc1ccc(NC(=O)Cc2ccc(-n3c(C)nc4cccnc43)cc2)c(Cl)c1 | 8.9µM* | -2%
Cc1nc(NC(=O)CC(C)C)sc1-c1csc(Nc2ccc(Cl)cc2)n1 | 2% | 13µM*
COc1ccccc1-c1cn(S(=O)(=O)c2ccc(C)cc2)nc1N | -3% | 10µM*
CCC(C)C(NC(=O)OC(C)(C)C)C(=O)NC(Cc1ccccc1)C(=O)OC (stereo not drawn) | -3% | -10%
COc1ccc2nc(-c3ccc(N)cc3)[nH]c2c1 | 28µM* | 10µM*
Cc1ccc(N=Nc2c(O)ccc3cc(S(=O)(=O)O)ccc23)cc1 | -14% | u
CCN(c1ccccc1)S(=O)(=O)c1nnc(NC(=O)C2CCCCC2)s1 | -3% | -2%
SMILES | Cruzain inh Det | Cruzain inh noDet
COC(=O)c1sccc1S(=O)(=O)N1CCN(c2cc(Cl)ccc2C)CC1 | -7% | -5%
COCCN1CN=C(Nc2nc(C)c3ccc(C)cc3n2)NC1 | -16% | -12%
Cc1ccc(S(=O)(=O)NC(CC(N)=O)C(=O)O)cc1 (stereo not drawn) | 4% | 1%
Cc1nc(/N=C(\N)NC(=O)c2ccccc2)nc2ccccc12 | -11% | 3%
COc1ccc(NCc2cc3cc4c(cc3n(CC(=O)Nc3cc(C)cc(C)c3)c2=O)OCO4)cc1 | -5% | u
Cc1ccccc1OCC(=O)NC(=S)Nc1ccc2c3c(cccc13)CC2 | -1% | 7.9µM*
O=C(Nc1ccc2c(c1)CCCN2C(=O)c1cccs1)c1cccc(C(F)(F)F)c1 | -8% | 18%
O=C(CSc1ncc(S(=O)(=O)c2ccc(Cl)cc2)c(=O)[nH]1)Nc1ccc2c(c1)OCCO2 | -12% | 23%
O=C(Nc1nc(-c2ccc3c(c2)OCO3)cs1)C1COc2ccccc2O1 (stereo not drawn) | -8% | u
O=C(Nc1ccc(Cl)cc1)Nc1nnc(SCc2ccc(Cl)cc2)s1 | 1% | 7.9µM*
S=C(Nc1ccccc1)Nc1nc2ccccc2n1CCOc1ccccc1 | 4% | 10µM*
O=C(CSc1ccc(Cl)cc1)Nc1nnc(-c2cccc([N+](=O)[O-])c2)s1 | -2% | u
CC(C)NC(=S)N=Nc1c(O)[nH]c2ccc(C(C)C)cc12 | -8% | 4%
O=S1(=O)c2ccccc2N(Cc2cccc(F)c2)c2ccccc21 | -4% | -28%
COc1ccccc1NC(=O)c1cc(S(=O)(=O)N(C)C2CCCCC2)ccc1F | 1% | -14%
Cc1nc(C(=O)Nc2cc(Cl)ccc2Cl)nn1-c1cc(OC(C)C)c(Cl)cc1Cl | 4% | 25µM*
